From PubChem BioAssay
Active and inactive are the calls of the source.

Tests used:
[1] = test system: XIP peptide (Xip251-270) binding; experiment: XIP fragment 251-270 binding compounds – biochemical, small-molecule microarray, fluorescence 635/667 nm, 0.1 µg/mL protein, primary screen (AID 1182); conditions: fluorescent protein binding, 635 nm, higher = more signal, called active from +8 up or from −8 down
XIP peptide (Xip251-270) = experiment: compounds binding XIP fragment 251-270 – biochemical, small-molecule microarray, fluorescence 635/667 nm, 0.5 µg/mL protein, primary screen (AID 1183); conditions: fluorescence 635 nm, higher = more signal
[2] = blood-stage malaria parasite viability loss – strain 3D7, DAPI fluorescence, 100 nL, primary screen (AID 1184);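 note: parasites grown inside human red blood cells in medium with human serum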; conditions: P. falciparum 3D7 growth, 3 d, higher = more signal
[3] = target: Homeobox protein Hox-A13 (Mus musculus) (UniProt Q62424); experiment: disruptors of Hoxa13 oligonucleotide interaction – biochemical, fluorescence polarization, labeled oligonucleotide, primary screen (AID 1185); conditions: Hoxa13:DNA binding, 15 min, higher = more signal, called active from +8 up or from −8 down
Homeobox protein Hox-A13 (Mus musculus), sequence (Q62424 whole entry, looked up): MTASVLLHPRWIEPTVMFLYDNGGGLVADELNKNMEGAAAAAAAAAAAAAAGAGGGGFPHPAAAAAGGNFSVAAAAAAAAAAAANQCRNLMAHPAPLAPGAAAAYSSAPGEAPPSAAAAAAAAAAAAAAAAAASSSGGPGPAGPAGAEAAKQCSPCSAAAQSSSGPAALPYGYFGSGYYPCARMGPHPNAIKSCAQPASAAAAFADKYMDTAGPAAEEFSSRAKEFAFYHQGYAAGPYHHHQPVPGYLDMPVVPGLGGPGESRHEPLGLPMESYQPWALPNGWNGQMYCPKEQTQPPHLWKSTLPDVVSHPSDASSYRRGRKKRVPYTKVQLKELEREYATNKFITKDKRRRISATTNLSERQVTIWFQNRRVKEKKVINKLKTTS

| Compound | composite z-score [1] | composite z-score (XIP peptide (Xip251-270)) | z-score [2] | z-score [3] |
| --- | --- | --- | --- | --- |
| CCOC(=O)[C@H](Cc1ccccc1)NC(=O)CCC1CC(OC(=O)NCCc2ccc(F)cc2)CC2(CCCC(COC(=O)NCCC(C)C)O2)O1 (stereo not given in full) | 0.162 (inactive) | 0.657 | -1.66 | -4.45 (inactive) |
| CC(C)CON=C1C[C@@H](O)[C@@H](O)[C@@H]2[C@@H]3C(=O)N([C@@H](C)c4ccccc4)C(=O)[C@@H]3CC[C@@H]12 | 0.0068 (inactive) | -0.344 | -0.274 | -2.35 (inactive) |
| CCC1=NOC(CCC2CC(OC(=O)NCc3cccc4c3OCO4)CC3(CCCC(COC(=O)NCCc4ccc(Cl)cc4)O3)O2)C1 (stereo not given) | 0.214 (inactive) | 0.855 | -0.184 | -2.58 (inactive) |
| CC(=O)OC[C@H]1O[C@H](CC=NO[C@@H](C)c2cn([C@H](CO)Cc3ccccc3)nn2)C=C[C@@H]1OC(C)=O | -0.0018 (inactive) | 0.361 | -1.13 | -0.583 (inactive) |
| CC(C)=NOC[C@@H](O)[C@H]1O[C@@H]2OC(C)(C)O[C@@H]2[C@H]1O | 0.524 (inactive) | -0.122 | 0.292 | 0.483 (inactive) |
| CCOC(=O)[C@H](CC(C)C)NC(=O)CCC1CC(OC(=O)NCc2ccc3c(c2)OCO3)CC2(CCCC(COC(=O)NCCOc3ccccc3)O2)O1 (stereo not given in full) | 0.24 (inactive) | 0.368 | -1.87 | -6.24 (inactive) |
| COC(=O)[C@H](C)NC(=O)CC=C[C@@H](C)[C@@H]1C=C[C@H](O)[C@@H](CO)O1 | 0.672 (inactive) | 0.0241 | -1.66 | -0.56 (inactive) |
| CCN1C(=O)[C@H]2[C@H]3[C@H](O)[C@H](O)CC(=NO[C@@H]4O[C@H](CO)[C@@H](O)[C@H](O)[C@H]4O)[C@H]3CC[C@H]2C1=O | -0.0195 (inactive) | 0.263 | -0.0716 | -0.898 (inactive) |
| CO[C@@H](C1CCCCC1)[C@@H](C)[C@H](OCc1cccc(Br)c1)[C@@H](C)CO | -0.0994 (inactive) | -0.0791 | -0.254 | -4.53 (inactive) |
| O=C(NCCC[N+]1=CC=NC1c1ccccc1)N1CCCc2nc(-c3ccc(Br)cc3)ccc21 (stereo not given) | 0.638 (inactive) | 0.0388 | -0.449 | -7.21 (inactive) |
| CCOC(=O)[C@H](Cc1ccccc1)NC(=O)CCC1CC(OC(=O)NCc2cccc3ccccc23)CC2(CCCC(COC(=O)NCc3ccc4c(c3)OCO4)O2)O1 (stereo not given in full) | -0.322 (inactive) | 0.818 | 0.721 | -3.19 (inactive) |
| CC(CCC(=O)OC[C@H]1O[C@H](C#Cc2ccccc2)C=C[C@@H]1Oc1ccc(C)cc1)=NO[C@@H](C)c1cc(-c2c(C)cc(C)cc2C)no1 | 0.0185 (inactive) | -0.333 | -1.36 | -1.88 (inactive) |
| COC(=O)[C@H](C)NC(=O)CCC1CC(OC(=O)NCCc2ccc(F)cc2)CC2(CCCC(COC(=O)NCc3ccccc3)O2)O1 (stereo not given in full) | 0.166 (inactive) | 0.607 | -1.93 | -1.56 (inactive) |
| CCOC(=O)[C@H](Cc1ccccc1)NC(=O)CCC1CC(OC(=O)NCc2ccc3c(c2)OCO3)CC2(CCCC(COC(=O)NCCOc3ccccc3)O2)O1 (stereo not given in full) | -0.125 (inactive) | 0.565 | -1.57 | -0.985 (inactive) |
| CC(C)CON=C1C[C@@H](O)[C@@H](O)[C@@H]2[C@@H]3C(=O)N(Cc4ccc5c(c4)OCO5)C(=O)[C@@H]3CC[C@@H]12 | -0.263 (inactive) | -0.266 | -0.721 | -0.441 (inactive) |
| COc1ccc(OC[C@@H](CO)OC)cc1 | 0.617 (inactive) | -0.317 | 1.62 | -0.0261 (inactive) |
| CC(CCN1CCc2nc(-c3ccccc3)c(-c3ccccc3)cc2C1)=NOC(C)CN1CCCc2nc(C)c(C)cc21 (stereo not given) | 0.161 (inactive) | 0.558 | 0.5 | -9.97 (active) |
| CC(=O)OC[C@H]1O[C@H](CC=NO[C@@H](C)c2cc(-c3c(C)cc(C)cc3C)no2)C=C[C@@H]1OC(C)=O | 0.205 (inactive) | -0.445 | -0.863 | -5.88 (inactive) |
| O=C1[C@H]2[C@H]3[C@H](O)[C@H](O)CC(=NOCc4ccccc4)[C@@H]3CC[C@H]2C(=O)N1c1cccc(Oc2ccccc2)c1 | 0.811 (inactive) | 0.123 | -0.129 | -1.24 (inactive) |
| C[C@]12CCC3c4ccc(OCC5CO5)cc4CCC3C1CC[C@@H]2O (stereo not given in full) | 0.504 (inactive) | 0.0249 | 0.0788 | -2.47 (inactive) |
| CCOC(=O)[C@H](CC(C)C)NC(=O)CCC1CC(OC(=O)NCc2ccc3c(c2)OCO3)CC2(CCCC(COC(=O)NCCc3ccccc3OC)O2)O1 (stereo not given in full) | 0.677 (inactive) | 0.622 | -1.88 | -3.78 (inactive) |
| CCOC(=O)CCN1C(=O)[C@H]2[C@H]3[C@H](O)[C@H](O)CC(=NNC(=O)OCc4ccccc4)[C@H]3CC[C@H]2C1=O | 0.0983 (inactive) | -0.0907 | -0.873 | -3.59 (inactive) |
| O=C1C=C[C@@H](O)[C@@H]2[C@@H]3C(=O)N(Cc4ccc5c(c4)OCO5)C(=O)[C@@H]3CC[C@@H]12 | -0.297 (inactive) | 0.228 | -0.786 | -0.416 (inactive) |

| Compound | composite z-score [1] | composite z-score (XIP peptide (Xip251-270)) | z-score [2] | z-score [3] |
| --- | --- | --- | --- | --- |
| COc1ccc(OC[C@@H]2CC3[C@@H](c4ccc(Br)cc4)[C@H](C)CC[C@H]3C(=O)O2)cc1 (stereo not given in full) | -0.0755 (inactive) | 0.659 | 0.163 | 0.109 (inactive) |
| CO[C@@H]1[C@H](O)CO[C@H]1C=Cc1ccccc1 | -0.553 (inactive) | 0.836 | -0.703 | -3.28 (inactive) |
| CCc1cc2c(nc1CC)CCN(CCC(C)=NOCC[C@@H]1C=C[C@H](OC(C)=O)[C@@H](COC(C)=O)O1)C2 | -0.0297 (inactive) | 0.45 | -0.876 | -5.38 (inactive) |
| COC(=O)CC=C[C@@H](C)[C@@H](C=NOC(C)CN1CCCCc2nc(C)c(C)cc21)OC (stereo not given in full) | 0.771 (inactive) | 0.444 | 1 | -4.37 (inactive) |
| O=C1[C@H]2[C@H]3[C@H](O)[C@H](O)CC(=NOC[C@@H](O)COCc4ccco4)[C@@H]3CC[C@H]2C(=O)N1Cc1ccc2c(c1)OCO2 | -0.0588 (inactive) | 0.265 | 1.15 | 0.263 (inactive) |
| O=C1CCCC=C1C(O)COCc1ccccc1 (stereo not given) | 0.253 (inactive) | 0.269 | -0.674 | -3.62 (inactive) |
| OC[C@H]1O[C@H](C#Cc2ccccc2)C=C[C@@H]1O | 0.0849 (inactive) | -0.105 | 0.223 | -2.53 (inactive) |
| CC(CCC(=O)OC[C@H]1O[C@H](C#Cc2ccccc2)C=C[C@@H]1Oc1ccc(C)cc1)=NOC[C@@H](C)[C@H](OCc1ccccc1)C(C)C | -0.582 (inactive) | -0.693 | -0.0982 | -0.499 (inactive) |
| CCOC(=O)CCN1C(=O)[C@H]2[C@H]3[C@H](O)[C@H](O)CC(=NO[C@@H]4O[C@H](CO)[C@@H](O)[C@H](O)[C@H]4O)[C@@H]3CC[C@H]2C1=O | 0.557 (inactive) | 0.632 | 0.434 | 0.142 (inactive) |
| O=C1[C@H]2CCn3c(=O)n(-c4ccccc4)c(=O)n3[C@H]2[C@H](O)[C@@H]2O[C@H]12 | -0.0756 (inactive) | 0.614 | -0.815 | -0.418 (inactive) |
| Cc1cc(C)c(-c2cc([C@H](C)ON=C[C@@H](C)[C@H](OCc3ccccc3)C(C)C)on2)c(C)c1 | -0.0022 (inactive) | -0.291 | -0.317 | -0.415 (inactive) |
| CC(CCN1CCCc2nc(C)c(C)cc21)=NO[C@@H](C)c1cn([C@H](CO)Cc2ccccc2)nn1 | 0.51 (inactive) | 0.244 | 0.221 | -0.829 (inactive) |
| O=C1C=C[C@@H](O)[C@@H]2[C@@H]3C(=O)N(C4CCCCC4)C(=O)[C@@H]3CC[C@@H]12 | 0.386 (inactive) | 0.178 | 0.307 | -0.431 (inactive) |
| CN1CCc2nc(-c3ccccc3)c(-c3ccccc3)cc2C1 | -0.368 (inactive) | 0.0309 | 0.309 | -0.07 (inactive) |
| O=C(NN=C1C[C@@H](O)[C@@H](O)[C@@H]2[C@@H]3C(=O)N(c4ccc(F)cc4F)C(=O)[C@@H]3CC[C@H]12)OCc1ccccc1 | 0.081 (inactive) | 0.653 | -0.131 | -5.87 (inactive) |
| CCOC(=O)[C@H](Cc1ccccc1)NC(=O)CCC1CC(OC(=O)NCc2ccc3c(c2)OCO3)CC2(CCCC(COC(=O)NCCCN3CCCC3=O)O2)O1 (stereo not given in full) | 0.112 (inactive) | 0.577 | -1.87 | -3.13 (inactive) |
| CC(C)[C@@H](OCc1ccccc1)[C@H](C)CON=C1[C@H]2CCn3c(=O)n(-c4ccccc4)c(=O)n3[C@H]2[C@H](O)[C@@H]2O[C@H]12 | -0.874 (inactive) | 0.199 | -2 | -5.16 (inactive) |
| CCOC(=O)[C@H](CC(C)C)NC(=O)CCC1CC(OC(=O)NCc2ccc3c(c2)OCO3)CC2(CCCC(COC(=O)NCCC(C)C)O2)O1 (stereo not given in full) | 0.554 (inactive) | 0.842 | -0.278 | -1.7 (inactive) |
| CCN1C(=O)[C@H]2[C@H]3[C@H](O)[C@H](O)CC(=NOCC(C)C)[C@H]3CC[C@H]2C1=O | -0.583 (inactive) | -0.122 | 1.82 | 0.204 (inactive) |
| COC(=O)CC=C[C@@H](C)[C@@H](C=NOC(C)CN1CCCc2nc(C)c(C)cc21)NS(=O)(=O)c1ccc(C)cc1 (stereo not given in full) | 0.364 (inactive) | 0.624 | 0.135 | -7.74 (inactive) |
| Cc1cc2c(nc1C)CCCCN2CC(O)CN1CCCc2nc(-c3ccc(Br)cc3)ccc21 (stereo not given) | -0.0362 (inactive) | 0.0985 | 0.528 | -4.77 (inactive) |
| C#CCCCON=C1C[C@@H](O)[C@@H](O)[C@@H]2[C@@H]3C(=O)N(C[C@@H]4CCCO4)C(=O)[C@@H]3CC[C@@H]12 | 0.141 (inactive) | 0.384 | 1.38 | 0.866 (inactive) |
